The panel holds about 83,000 compounds, 20% with a hit somewhere; the sample as a whole holds those more often.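 Method: cells in 96-well plates; compound added at one concentration; 48 h incubation; percent growth measured; values under 10 scored active.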 Activity calls are given as the source filed them.
Tests used:
Experiment in all cases: NCI-60 one-dose screen, 48 h (100 = growth as untreated, 0 = no growth, -100 = all killed)
Conditions in all cases: 10 µM unless noted
[1] = tested on: SR leukemia
[2] = tested on: RPMI-8226 leukemia
[3] = tested on: OVCAR-8 ovarian
[4] = tested on: OVCAR-5 ovarian
[5] = tested on: OVCAR-4 ovarian
[6] = tested on: SK-OV-3 ovarian
[7] = tested on: IGROV1 ovarian
[8] = tested on: OVCAR-3 ovarian
[9] = tested on: HS 578T breast
[10] = tested on: NCI/ADR-RES ovarian

Measured: growth

NNCCc1ccc(NC(=O)CCCc2ccc(C(=O)Nc3ccccc3N)cc2)cc1
inactive: [1] 55.2% | [2] 41.8% | [3] 45.6% | [4] 74% | [5] 70.1% | [6] 79.3% | [7] 86.8% | [8] 75% | [9] 77.8% | [10] 85%

COc1ccc(/C=C/C(=O)c2cc(OC)c(OC)c(OC)c2)cc1OCC(=O)Nc1nc2ccc(OC(F)(F)F)cc2s1
inactive: [1] 11.6% | [4] 96.3%
active: [2] 6.47% | [3] 3.67% | [5] -7.18% | [6] -11.8% | [7] -1.97% | [8] -77.3% | [9] -20.8% | [10] -13.5%

COC1=C(C)C(=O)N2[C@@H]1[C@H](c1ccccc1)OC21C=CC(=O)C=C1
inactive: [3] 19.4% | [5] 33.4% | [6] 112% | [9] 32.6% | [10] 20.1%
active: [1] 2.4% | [2] -20.7% | [4] -56.1% | [7] -20.7% | [8] -4.05%

COc1cc2c(c(OC)c1OC)C(=O)CC(c1cccc(NC(=O)c3ccc(C#N)cc3)c1)O2 (stereo not given)
inactive: [1] 41.7% | [2] 30.8% | [3] 40.9% | [4] 101% | [5] 63% | [6] 99.1% | [7] 85.5% | [8] 76.5% | [9] 90.3% | [10] 50.7%

CC1=C(C(=O)Nc2nc(-c3ccc(Cl)cc3)cs2)[C@H](c2ccc(O)cc2)NC(=O)N1
inactive: [1] 113% | [2] 109% | [3] 105% | [4] 106% | [5] 98.6% | [6] 111% | [7] 97.8% | [8] 95.8% | [9] 106% | [10] 101%

O=S1(=O)C=C(c2ccccc2)C(c2ccccc2)=C1
active: [1] -3.82% | [2] 4.61% | [3] 6.07% | [8] -86% | [9] -5.2% | [10] 8.7%
inactive: [4] 85.1% | [5] 27.6% | [6] 88.8% | [7] 11.7%

CC1CCN(C(=O)CCCl)c2ccccc21 (stereo not given)
inactive: [1] 113% | [2] 114% | [3] 96.6% | [4] 129% | [5] 103% | [6] 112% | [7] 96.9% | [8] 115% | [9] 87.5% | [10] 98%

C=C(CNCCO)[C@@H]1CC[C@]2(CO)CC[C@]3(C)[C@H](CC[C@@H]4[C@@]5(C)CCC(N)C(C)(C)[C@@H]5CC[C@]43C)[C@@H]12 (stereo not given in full)
active: [1] -23.1% | [2] -35.3%
inactive: [3] 36.8% | [4] 81.6% | [5] 64.6% | [6] 95.2% | [7] 65.3% | [8] 69.4% | [9] 51% | [10] 94.8%

O=C(CC(=O)Nc1cccc(C(=O)O)c1)Nc1cccc(C(=O)O)c1
inactive: [1] 96% | [2] 100% | [3] 107% | [4] 101% | [5] 97.8% | [6] 106% | [7] 109% | [8] 113% | [9] 100% | [10] 106%

NC(N)=NS(=O)(=O)c1ccc(NC2=C(I)C(=O)c3ncccc3C2=O)cc1
inactive: [1] 104% | [2] 104% | [3] 97.2% | [4] 112% | [5] 93% | [6] 87.8% | [7] 97.5% | [8] 95.3% | [9] 103% | [10] 94.1%

CCS/C(Nc1ccccc1)=C(\C#N)C(=O)Nc1ccc(OC)cc1
active: [1] 6.62% | [8] -12.1% | [10] -0.669%
inactive: [2] 25.2% | [3] 31.2% | [4] 63.1% | [5] 66.7% | [6] 22.4% | [7] 55.7% | [9] 27.4%

COc1ccc(C(O)c2cc3c(N)c(C(=O)Nc4cccc(Cl)c4C)sc3nc2C)cc1 (stereo not given)
active: [1] 0.176% | [2] -2.02% | [8] -11% | [10] 7.99%
inactive: [3] 10.1% | [4] 35.5% | [5] 25.7% | [6] 11.6% | [7] 10.7% | [9] 13.6%

— PubChem BioAssay (NCI)
